Test results reported in PubChem BioAssay AID1851 (National Center for Advancing Translational Sciences (NCATS), 2009).
Values joined by “and” are separate entries in the source; they are usually repeats but may differ in a detail not shown here. Equal values may be shown once. The campaign covered roughly 16,000 compounds. About 5,700 (36%) were called active. About 24% were inconclusive and are not listed. The list shows a part of the results. Values without a mark were called inactive. Calls follow the shape of the dose curve; as a rule, active = well fitted curve in the direction sought with a large enough effect; inconclusive = small, poorly fitted or top-dose-only effect, or effect the other way; inactive = no such curve, though single readings can be large or run the other way. Peptide text beside a SMILES is read from it. * marks the point of attachment. PhAc = O=C(Cc1ccccc1)*; OBn = c1ccc(CO*)cc1
% is scaled to controls: 0 for no effect and ±100 for the full control effect.

These compounds were tested against Cytochrome P450 1A2 (Homo sapiens) (UniProt P05177) (assay: Cytochrome panel assay with activity outcomes). Settings: recombinant CYP, pro-luciferin dealkylation, luminescence, p450-cyp1a2; series mostly up to 57.1 µM; activity, negative = inhibition: at the top concentration.
Cytochrome P450 1A2 (Homo sapiens), sequence (P05177 whole entry, looked up): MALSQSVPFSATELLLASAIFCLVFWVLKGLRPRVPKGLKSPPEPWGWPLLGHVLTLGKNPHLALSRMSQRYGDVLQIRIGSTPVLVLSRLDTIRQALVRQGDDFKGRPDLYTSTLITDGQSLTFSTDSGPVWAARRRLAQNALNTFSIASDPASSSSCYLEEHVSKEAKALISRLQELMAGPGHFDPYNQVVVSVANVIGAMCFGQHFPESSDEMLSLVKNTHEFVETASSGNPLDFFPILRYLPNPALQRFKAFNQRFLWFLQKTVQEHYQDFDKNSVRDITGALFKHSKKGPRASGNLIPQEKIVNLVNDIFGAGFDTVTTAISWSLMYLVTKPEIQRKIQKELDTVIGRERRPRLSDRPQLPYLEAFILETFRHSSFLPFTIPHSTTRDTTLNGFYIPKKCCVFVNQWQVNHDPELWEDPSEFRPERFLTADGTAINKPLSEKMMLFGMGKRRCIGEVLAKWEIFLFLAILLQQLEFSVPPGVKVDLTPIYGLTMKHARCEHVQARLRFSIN
In the case of `CC(C)(C)N1C(=O)[C@H]2[C@@H]3[C@H](O)[C@H](O)CC(=O)[C@H]3CC[C@H]2C1=O`, the activity, negative = inhibition is reported as -8.79% [at 11.4 µM] and -4.69% [at 11.4 µM].
For `CCOC(=O)c1cc(NC(=O)c2ccc(C)cc2)c(=O)oc1-c1ccccc1`, the “activity, negative = inhibition” value was -24.4%.
Compound `CO[C@@H]1/C=C\CC(=O)N[C@@H](C)C(=O)OC[C@@H](OC)[C@H](C)CCCC(=O)OC[C@H]1C` has an activity, negative = inhibition of 0.281% [at 11.4 µM].
For `CCCCOc1ccccc1C1CC(=O)NC2=C1C(=O)CCC2` (stereo not drawn), the “activity, negative = inhibition” value was -21.7%.
`CCN(c1ccccc1)S(=O)(=O)c1ccc(NC(=S)NC(=O)c2cccs2)cc1` was tested, and the “activity, negative = inhibition” value was -24.5%.
For `O=c1c2ccccc2c(-c2ccc(Br)cc2)nn1Cc1ccccc1`, the AC50 was 2.82 µM (active).
For `O=C(c1cc(C(F)(F)F)cc(C(F)(F)F)c1)N1CCC2(CCN(Cc3ccccc3)CC2)CC1`, the “activity, negative = inhibition” value was -8.02%.
With `Cc1ccc(S(=O)(=O)N[C@H](C(=O)N2CCC(C(=O)NCC(=O)O)CC2)C(C)C)cc1` the “activity, negative = inhibition” value was 0.499%.
For `CCNS(=O)(=O)c1ccc(NS(C)(=O)=O)cc1`, the “activity, negative = inhibition” value was -6.6%.
For `Cc1c(NC(=O)C(Sc2ccccc2)c2ccccc2)cccc1[N+](=O)[O-]` (stereo not drawn), the “activity, negative = inhibition” value was -9.98%.
For `CO[C@H]1COC(=O)[C@H](C)NC(=O)C/C=C\[C@@H](C)[C@H](OC)COC(=O)[C@@H](OCc2ccccc2)/C=C\[C@@H]1C`, the “activity, negative = inhibition” value was -11.8% [at 11.4 µM].
`O=C(Nc1ccnc(-c2cccnc2)n1)c1ccccc1Cl` was tested, and the AC50 was 0.398 µM (active).
With `CCOc1ccc(N/N=C(/C#N)C(N)=O)cc1` the AC50 was 5.01 µM (active).
For `CCCCN(C(=O)NC(=O)Nc1ccccc1OCC)S(C)(=O)=O`, the AC50 was 20 µM (active).
For `Cc1ccc(/C=C/C2=Cc3c(sc(NC(=O)CSc4n[nH]c(N)n4)c3C#N)C(C)(C)C2)o1`, the “activity, negative = inhibition” value was -29.2%.
`O=c1c(-c2ccc(F)cc2)nc2cnc(N3CCOCC3)nc2n1C1CC1` was tested, and the “activity, negative = inhibition” value was 9.66%.
For `COc1ccccc1NC(=O)c1nc[nH]c1C(=O)Nc1ccccc1OC`, the AC50 was 0.2 µM (active).
For `O=C1/C(=C\c2ccccn2)SC(=S)N1Nc1ncc(C(F)(F)F)cc1Cl`, the AC50 was 8.91 µM (active).
`CCCNC(=O)N1CCC(C(=O)c2ccc(F)cc2)CC1` was tested, and the “activity, negative = inhibition” value was -5.51%.
`Cc1ccc(NC(=O)C2CCN(S(=O)(=O)c3c(C)n[nH]c3C)CC2)nc1` was tested, and the “activity, negative = inhibition” value was -28.3%.
For `CS(=O)(=O)Nc1cccc(-c2nc(Nc3ccccc3)c3ccccc3n2)c1`, the AC50 was 0.794 µM (active).
With `CCCCCCCCCCC/C=C\C(C)(C)/C=C\CCCC(=O)O` the AC50 was 39.8 µM (active).
`O=C(C=C1SCCS1)/C=C/c1ccco1` was tested, and the AC50 was 11.2 µM (active).
In the case of `O=C1c2ccccc2C2=Nc3ccccc3SC(c3ccccc3F)C12` (stereo not drawn), the AC50 is reported as 1.41 µM (active).
With `COC(=O)c1cc(C(=O)c2ccc(Cl)cc2Cl)cn1C` the AC50 was 2.51 µM (active).
With `CC(=O)N1CCC2(CCN(Cc3ccccc3)CC2)CC1` the “activity, negative = inhibition” value was -1.26%.
For `COc1cccc([C@H](O)Cn2cc(-c3ccc(CON=C(C)C)cc3)nn2)c1`, the “activity, negative = inhibition” value was -9.27% [at 11.4 µM].
`Cc1ccc(C)n1N1C(=O)/C(=C\c2ccc(Cl)cc2)SC1=S` was tested, and the AC50 was 1.58 µM (active).
In the case of `COCCNc1nc(SCc2ccccc2)nc2sc3c(c12)CCC3`, the AC50 is reported as 1 µM (active).
`CN(C)C(=O)c1ccc(-c2nccc(Nc3ccc(F)cc3)n2)cc1` was tested, and the AC50 was 6.31 µM (active).
For `COCCNC(=O)CCn1c(=O)oc2ccccc21`, the “activity, negative = inhibition” value was -5.72%.
In the case of `CC(=O)NCCNc1ncnc2ccc(-c3ccoc3)cc12`, the AC50 is reported as 12.6 µM (active).
In the case of `O=C(Nc1cc(Sc2ccccn2)cc([N+](=O)[O-])c1)c1ccc([N+](=O)[O-])cc1`, the AC50 is reported as 3.16 µM (active).
`COc1cc([C@H](O)CO)ccc1O` was tested, and the “activity, negative = inhibition” value was -7.89%.
With `CC(C)CN1CC2(CCN(C(=O)c3cccc(F)c3)CC2)C1` the “activity, negative = inhibition” value was 3.33%.
For `CCn1c2ccccc2c2nnc(NCCCO)nc21`, the AC50 was 1.58 µM (active).
In the case of `CC1=NN(c2ccc(C)cc2C)C(=O)C1C(c1ccccc1)C1C(=O)N(c2ccc(C)cc2C)N=C1C` (stereo not drawn), the “activity, negative = inhibition” value is reported as -9.21%.
`Cc1ccc(OCC(=O)NNC(=O)c2cc3ccccc3o2)cc1` was tested, and the “activity, negative = inhibition” value was -13.1%.
In the case of `Cc1cccc(-c2nsc(SCC(=O)Nc3nccs3)n2)c1`, the AC50 is reported as 0.251 µM (active).
For `CCOc1ccc(-c2c[n+](=O)c3c(n2[O-])CCCC3)c(OCC)c1`, the “activity, negative = inhibition” value was -21%.
In the case of `COCn1c2ccccc2c2nnc(C(C)=O)nc21`, the activity, negative = inhibition is reported as -3.08% [at 11.4 µM] and -1.56% [at 11.4 µM].
For `O=C(Nc1ccccc1)C(Cc1ccccc1)NC(=O)C12CC3CC(CC(C3)C1)C2` (stereo not drawn), the “activity, negative = inhibition” value was -0.717%.
`CNc1nc(-c2cccc(NS(C)(=O)=O)c2)nc2ccccc12` was tested, and the AC50 was 0.398 µM (active).
With `Cc1sc(N)c(C(=O)c2cccc(C(F)(F)F)c2)c1C` the AC50 was 15.8 µM (active).
`COc1cccc(C(CC(=O)Nc2cccc3ccccc23)NC(=O)c2ccccc2)c1` (stereo not drawn) was tested, and the “activity, negative = inhibition” value was -7.28%.
`CN(C)c1ccc(-c2cncnc2NCCc2cnc[nH]2)cc1` was tested, and the AC50 was 1.26 µM (active).
With `C(=C1/CCCC2=C1Nc1ncnn1C2c1ccccc1)/c1ccccc1` (stereo not drawn) the AC50 was 10 µM (active).
With `CC(Sc1nnc(Cc2cccs2)n1C1CCCCC1)C(N)=O` (stereo not drawn) the “activity, negative = inhibition” value was -8.88%.
With `OC1(c2ccc(OC(F)F)cc2)CSC(=Nc2cccnc2)N1C1CC1` (stereo not drawn) the AC50 was 1.12 µM (active).
In the case of `Cc1nnc(NC(=O)CCC(=O)NCc2cccs2)s1`, the “activity, negative = inhibition” value is reported as -18%.
In the case of `O=C(O)c1c(Cl)c(Cl)c(Cl)c(Cl)c1C(=O)Nc1ccc2cn[nH]c2c1`, the AC50 is reported as 0.2 µM (active).
In the case of `COc1ccc(NC(=O)COC(=O)Cn2c(C)nc3ccccc32)cc1OC`, the “activity, negative = inhibition” value is reported as -13.5%.
With `COC(=O)N1CCC2(CC1)CCN(c1ncccn1)CC2` the “activity, negative = inhibition” value was 6.95%.
`C[C@H](O)[C@H](O)[C@@H]1CNc2nc(N)[nH]c(=O)c2N1` was tested, and the “activity, negative = inhibition” value was -16%.
`COc1cccc(CC(C(=O)Nc2cc(C)ccc2C)c2nn[nH]n2)c1OC` (stereo not drawn) was tested, and the AC50 was 3.16 µM (active).
In the case of `NC(=O)[C@H]1CC2(CC(c3cccc(NC(=O)c4ccccc4)c3)=NO2)CN1C(=O)[C@H]1CCC(=O)N1` (stereo partly drawn), the “activity, negative = inhibition” value is reported as -9.8%.
With `O=C(CNC(=O)Cc1ccccc1)NCC(=O)OCc1ccccc1` (PhAc-Gly-Gly-OBn) the “activity, negative = inhibition” value was -4.78%.
In the case of `CS(=O)(=O)Nc1cccc(-c2nc(Nc3ccc(F)cc3)c3ccccc3n2)c1`, the AC50 is reported as 0.794 µM (active).
With `O=c1cc(-c2ccccc2)[nH]c2nc(Cl)ccc12` the AC50 was 0.398 µM (active).
`CN(C)c1nc(-c2cccc(NS(C)(=O)=O)c2)nc2ccccc12` was tested, and the AC50 was 0.501 µM (active).
With `COc1ccc(O[C@H]2C=C[C@@H](c3ccccc3)O[C@H]2CO/N=C2/[C@H]3O[C@@H]3[C@@H](O)[C@H]3[C@H]2CCn2c(=O)n(-c4ccccc4)c(=O)n23)cc1` the activity, negative = inhibition was 12.3% [at 11.4 µM].
For `C#CCSc1n[nH]c(-c2ccco2)n1`, the AC50 was 2 µM (active).
`Cc1ccc(CNC(=O)C2(NC(=O)Nc3ccc(C)cc3)CCCCC2)cc1` was tested, and the “activity, negative = inhibition” value was 6.22%.
With `c1ccc(Cc2nnc(Sc3ccccc3)c3ccccc23)cc1` the AC50 was 17.8 µM (active).
In the case of `COCCn1c(=O)c(-c2cc(F)cc(F)c2)nc2cnc(N3CCNCC3)nc21`, the AC50 is reported as 6.31 µM (active).
Compound `O=C1CC[C@H](NC(=O)c2ccccc2)C(=O)N1` has an activity, negative = inhibition of -20.9% [at 11.4 µM].
For `Cc1ccc(C(=O)COC(=O)c2ccc3c(c2)C(=O)N(c2cccc4ncccc24)C3=O)cc1C`, the “activity, negative = inhibition” value was -1.92%.
Compound `C[C@@H]1CC[C@H]2C(=O)N3[C@@H](CC[C@@H](C)[C@@H]3c3ccc(Br)cc3)C(=O)N2[C@@H]1c1ccc(Br)cc1` has an activity, negative = inhibition of -18.2% [at 11.4 µM].
`Nc1cc(Cl)ccc1Oc1ccc(Cl)cc1` was tested, and the AC50 was 0.398 µM (active).
With `CS(=O)(=O)Nc1cccc(-c2nc(Nc3ccncc3)c3ccccc3n2)c1` the AC50 was 0.631 µM (active).
Compound `CC1=CC(=O)CC(C)(C)[C@]1(O)/C=C\C(C)=C\C(=O)O` has an activity, negative = inhibition of -7.1% [at 11.4 µM].
In the case of `CCOC(=O)C1CCCN(C(=O)c2sc3nc(-c4ccc(OC)cc4)cn3c2C)C1` (stereo not drawn), the AC50 is reported as 20 µM (active).
In the case of `CN(C)c1ncnc2ccc(-c3ccccc3C#N)cc12`, the AC50 is reported as 0.398 µM (active).
For `C[n+]1cccc(CNC(=O)/C=N/O)c1`, the “activity, negative = inhibition” value was 1.69%.
For `CC(=O)[C@H]1CC[C@H]2[C@@H]3C=CC4=CC(=O)CC[C@@]4(C)[C@H]3CC[C@]12C`, the “activity, negative = inhibition” value was -8.55% [at 25.6 µM].
With `CN1CCN(c2ncc3nc(-c4cc(F)cc(F)c4)c(=O)n(CCc4ccccc4)c3n2)CC1` the “activity, negative = inhibition” value was -16.9%.
In the case of `COc1cccc(-c2nc(Nc3ccncc3)c3ccccc3n2)c1`, the AC50 is reported as 0.794 µM (active).
With `Nc1nccc(Nc2ccc(S(N)(=O)=O)cc2)n1` the “activity, negative = inhibition” value was -8.04% [at 11.4 µM].
With `CS(=O)(=O)Nc1cccc(-c2nccc(Nc3ccc(F)cc3)n2)c1` the AC50 was 0.126 µM (active).
In the case of `COC(=O)C(C(=O)OC)C(C[N+](=O)[O-])c1ccc(OC)c(OC)c1` (stereo not drawn), the “activity, negative = inhibition” value is reported as -6.19%.
With `CC(=O)SC[C@@H](Cc1ccccc1)C(=O)NCC(=O)OCc1ccccc1` the AC50 was 2.51 µM (active).
For `CCCC(=O)Nc1nc(-c2ccc3c(c2)CCN3S(C)(=O)=O)cs1`, the “activity, negative = inhibition” value was -3.69%.
For `O=[N+]([O-])c1ccc(N2CCC(=NOCc3ccc(Cl)cc3)CC2)cc1`, the “activity, negative = inhibition” value was -21.2%.
`CCc1cc2c(nc1CC)CCN(CC/C(C)=N/O[C@@H]1O[C@H](COC(C)=O)[C@H](OC(C)=O)[C@H](OC(C)=O)[C@H]1OC(C)=O)C2` was tested, and the activity, negative = inhibition was 0.132% [at 11.4 µM].
For `CCc1cc2c(nc1CC)CCN(CC/C(C)=N/OCC[C@@H]1C=C[C@H](OC(C)=O)[C@H](COC(C)=O)O1)C2`, the activity, negative = inhibition was -15.5% [at 11.4 µM].
In the case of `CCOC(=O)c1cn(-c2nc(-c3ccc(Cl)cc3)cs2)c2c(F)c(N3CC(C)OC(C)C3)c(F)cc2c1=O` (stereo not drawn), the “activity, negative = inhibition” value is reported as -9.86%.
In the case of `CSc1nc(O)c(Cc2ccccc2)c(=O)[nH]1`, the “activity, negative = inhibition” value is reported as 0.827%.
For `CC(=O)Nc1ccc2c(c1)C(=Nc1ccc(C(=O)O)cc1)c1ccccc1-2`, the AC50 was 0.316 µM (active).
With `N#CCCSC(=S)[C@H]1CCCC1=N` the AC50 was 3.16 µM (active).
`CCCCCCC/C=C\CCCCCCCCC(=O)O` was tested, and the AC50 was 31.6 µM (active).
In the case of `COc1ccc(/C=N/Nc2snc(SC)c2C#N)cc1OC`, the AC50 is reported as 0.708 µM (active).
For `CCc1cc(C(c2ccccc2OC)N2CCOCC2)c(NC(=O)c2ccccc2)s1` (stereo not drawn), the AC50 was “inactive”.
In the case of `C/C(CCN1CCCCc2nc(C)c(C)cc21)=N\OC[C@@H](C)[C@H](OCc1ccccc1)C(C)C`, the activity, negative = inhibition is reported as -4.06% [at 11.4 µM].
